According to PubChem BioAssay (Tox21):
Inconclusive results are not listed. Entries that show only a call come without a potency. Activity calls are given as the source filed them. The call rests on the fitted dose curve; in most records, active means well fitted inhibition curve with a large enough effect in the repeat runs; inconclusive means weak or mixed curves, or effect the other way; inactive means no such curve, though single readings can be large or run the other way.

target: Nuclear receptor ROR-gamma (Homo sapiens) (UniProt P51449); assay: qHTS assay to identify small molecule antagonists of the retinoid-related orphan receptor gamma (ROR-gamma) signaling pathway (AID 1159521; further: nearly all actives have a fitted effect of over 50% in size; on activity change, negative = inhibition: top concentration of the series differs between compounds); conditions: Tet-on RORgamma CHO cells, RORE-luciferase, 16 h; series mostly up to 92.4 µM
Text: U.S. Tox21 Program National Center for Advancing Translational Sciences [NCATS] NIH Chemical Genomics Center [NCGC] U.S. Environmental Protection Agency [EPA] National Institutes of Environmental Health Sciences [NIEHS] National Toxicology Program [NTP] U.S. Food and Drug Administration [FDA] Tox21 Assay Overview: Nuclear steroid hormone receptors are involved in many biological processes including inflammatory responses, cell proliferation, and apoptosis. Environmental factors or compounds disrupting these nuclear receptor pathways and gene expression may promote susceptibility to immunotoxicants and autoimmune diseases. One important group of these expression factors are the retinoid-related orphan receptors. To assess compounds that may interfere with the retinoid-related orphan receptor gamma (ROR-gamma) transcription factor, a cell-based luciferase assay was used. The CHO cell-based assay utilizes a TET-inducible ROR expression factor and ROR response element-LUC reporter gene. Reporter gene activity was induced using Doxycycline Hyclate and measured after 16 hr incubation. Tet-on ROR gamma CHO cells were used to screen against the Tox21 10K compound library for ROR gamma antagonists by quantification of decreased reporter gene activity in terms of decreased luminescence.
Tox21 Assay Protocol Summary: Tet-on ROR gamma CHO cells were dispensed at 1,000 cells in 4 uL of culture medium per well into white wall/solid bottom 1536-well plates using a Multidrop Combi (Thermo Scientific, Waltham, MA) dispenser. Following incubation at 37 C and 5% CO2 for 4 hr, 23 nL of compounds dissolved in DMSO, positive controls or DMSO only were transferred by a Pintool station (Kalypsys, San Diego, CA) and after 2 hr incubation at 37 C, one ul of 1 uM (final concentration) of Doxycycline Hyclate was added to all the wells by using a Flying Reagent Dispenser (FRD) (Aurora Discovery, San Diego, CA). After 16 hr incubation at 37 C and 5% CO2, 5 uL of ONE-Glo reagent (Promega Corporation, Madison, WI) was added to each assay plate using FRD. After 30 min incubation at room temperature, luminescence was quantified on a ViewLux plate reader (Perkin Elmer, Waltham, MA).
Potency means the concentration at half of the fitted maximal effect.

Row | Structure (SMILES) | Potency | activity change, negative = inhibition
1 | CC/C(=C\C(=N/O)C(N)=O)C(C)[N+](=O)[O-] (stereo not given) | inactive | 
2 | CCCC[C@H]1CN(CC2CCOCC2)C(=O)OC12CCN(C1(C)CCN(C(=O)c3c(C)ncnc3C)CC1)CC2 | inactive | 
3 | O=[N+]([O-])c1cccc(Cl)c1Cl | inactive | 
4 | O=C(O)COC(=O)Cc1ccccc1Nc1c(Cl)cccc1Cl | inactive | 
5 | CCCCCCOC(=O)CCC | inactive | 
6 | CC1CCc2cc(F)cc3c(=O)c(C(=O)O)cn1c23 (stereo not given) | inactive | 
7 | CC(C)=CCCC(C)CC=O (stereo not given) | inactive | 
8 | O=C1CCCCCO1 | inactive | 
9 | CC(C)CC=O | inactive | 
10 | CCCCCC/C=C/C=O | inactive | 
11 | Oc1ccc(Cc2ccccc2)cc1 | inactive | 
12 | c1ccc(OCc2ccc(CCCN3CCOCC3)cc2)cc1 | inactive | 
13 | COC(=O)CSc1cc(N=c2sc(=O)n3n2CCCC3)c(F)cc1Cl | inactive | 
14 | N#CCCNCCC#N | inactive | 
15 | CN(c1nccc(=O)[nH]1)C1CCN(c2nc3ccccc3n2Cc2ccc(F)cc2)CC1 | inactive | 
16 | Oc1ccc(Sc2ccc(O)cc2)cc1 | inactive | 
17 | CC[C@H](C)[C@@H](C(=O)O)n1sc2ccccc2c1=O | inactive | 
18 | NC1CCN(c2nc3c(cc2F)c(=O)c(C(=O)O)cn3-c2ccc(F)cc2F)C1 (stereo not given) | inactive | 
19 | Nc1cnn([C@@H]2O[C@H](CO)[C@@H](O)[C@H]2O)c(=O)n1 | 21.7 µM (active) | 
20 | CC(=O)CC(=O)c1ccccc1 | 6.9 µM (active) | 

Row | Structure (SMILES) | Potency | activity change, negative = inhibition
21 | CC(=O)/C=C/C1C(C)=CCCC1(C)C (stereo not given) | inactive | 
22 | NC(=S)N/N=C/c1cccnc1 | inactive | 
23 | O=C(C(=O)c1ccc(Br)cc1)c1ccc(Br)cc1 |  | 2.45% [at 19 µM] (inactive)
24 | C=C(C)C(=O)OCCN(C)C | inactive | 
25 | CCCCCC(CO)CCC (stereo not given) | inactive | 
26 | Cn1sccc1=O | 30.6 µM (active) | 
27 | CCOc1ccc(NC(=O)CC(C)=O)cc1 | inactive | 
28 | CCCCOC(O)CC (stereo not given) | inactive | 
29 | Cc1cccc(C(C)(C)C)c1O | inactive | 
30 | CC(C(=O)O)c1ccc(-c2ccccc2)c(F)c1 (stereo not given) | inactive | 
31 | O=c1c2ccccc2nnn1CCl | inactive | 
32 | CCCCCc1ccc(N)cc1 | inactive | 
33 | C=CCCCCCC | inactive | 
34 | CCOC(=O)CC(=O)c1cc(F)c(Cl)nc1Cl | inactive | 
35 | Nc1ccc(C(=O)N2CC3CC(CN(Cc4ccccc4)C3)C2)cc1 | inactive | 
36 | CC[C@H](C)[C@H](N)C(=O)O | inactive | 
37 | COc1cc(C(C)(C)C)c(O)c(C(C)(C)C)c1 | inactive | 
38 | Cc1ccc(C(=O)C(C)CN2CCCCC2)cc1 (stereo not given) | inactive | 
39 | C=C(C)C(=O)OCCOc1ccccc1 | inactive | 
40 | O=C(O)Cc1cc(I)c(Oc2ccc(O)c(I)c2)c(I)c1 | inactive | 
